PubChem BioAssay (EPA / NIEHS)
Calls of active or inactive are those of the source. How the source made its calls: active means hit-call score of the fitted dose curve at least 0.9, where 1 is the maximum; inactive means score below 0.9.

Experiment: ATG_Oct_MLP_CIS: Attagene CIS-FACTORIAL HepG2 Assay for human Octamer-Binding Transcription Factor (Oct) (AID 2282993)
Details: HepG2 Attagene cis-factorial Oct reporter, mRNA; actives raise or lower the signal
Protocol: ATG_CIS is a cell-based, multiplexed-readout assay that uses HepG2, a human liver cell line, with measurements taken at 24 hours after chemical dosing in a 24-well plate.ATG_Oct_MLP_CIS is one of 52 assay component(s) measured or calculated from the ATG_CIS assay. It is designed to make measurements of mRNA induction, a form of inducible reporter, as detected with fluorescence intensity signals by Reverse transcription polymerase chain reaction (RT-PCR) and Capillary electrophoresis technology.Data from the assay component ATG_Oct_MLP_CIS was analyzed into 1 assay endpoint. This assay endpoint, ATG_Oct_MLP_CIS, was analyzed with bidirectional fitting relative to DMSO as the negative control and baseline of activity. Using a type of inducible reporter, measures of mRNA for gain or loss-of-signal activity can be used to understand the reporter gene at the transcription factor-level as they relate to the gene POU2F1. Furthermore, this assay endpoint can be referred to as a primary readout, because this assay has produced multiple assay endpoints where this one serves a reporter gene function. To generalize the intended target to other relatable targets, this assay endpoint is annotated to the dna binding intended target family, where the subfamily is POU domain protein.
Human liver HepG2 cells are transiently transfected with multiple reporter transcription units (MRTUs) in 6-well plates using FuGene 6 reagent (Roche; 3 ml FuGene/1 mg DNA). The MRTU constructs are regulated by a cis-regulating element (promoter). […] A major difference between the CIS and TRANS system is that in CIS activities of endogenous TFs are measured, whereas the TRANS assay evaluates changes in activities of exogenous, chimeric NR-Gal4 proteins. […] At the end of 24 hour incubation, total RNA was isolated using TriZol reagent (Invitrogen). The isolated RNA is then reverse-transcribed using oligo(dT) primer and Mo-MLV reverse transcriptase (Invitrogen) with DNAse I (Ambion) treatment for 30 min. The one-tenth of the produced cDNA was amplified by PCR using Taq DNA polymerase (Invitrogen) and two reporter sequence-specific primers. The PCR products were fluorescently labeled by primer extension with 6-arboxyfluorescein (6-FAM) 5'-labeled reporter sequence-specific primer (2 min at 95 C, 20 s at 68 C and 10 min at 72 C) and these products were digested with 5U of HpaI (New England Biolabs) for 2h at 37 C. The fragments were purified using Qiaquick PCR columns (Qiagen), analyzed on an ABI 3130xL genetic analyzer (Applied Biosystems) with peak positions identified by using a set of X-rhodamine (ROX)-labeled MapMarker1000 molecular weight standards (BioVentures). The raw capillary electrophoresis data was processed using Attagraph software (Attagene).
For `CNC[C@H](O)[C@@H](O)[C@H](O)[C@H](O)CO`, the outcome was “inactive”.
With `Cc1ccnc(N)c1` the outcome was “inactive”.
With `CN(C)CCC(c1ccc(Cl)cc1)c1ccccn1` (stereo not given) the outcome was “inactive”.
In the case of `[O-][n+]1ccc(Cl)cc1`, the outcome is reported as “inactive”.
With `COc1c2occc2cc2ccc(=O)oc12` the outcome was “inactive”.
In the case of `CCO[Si](CCCN)(OCC)OCC`, the outcome is reported as “inactive”.
In the case of `CC(=O)CCc1ccccc1`, the outcome is reported as “inactive”.
For `CCCCCCCC#N`, the outcome was “inactive”.
In the case of `Oc1ccc(Oc2ccccc2)cc1`, the outcome is reported as “inactive”.
For `Sc1nc2ccccc2s1`, the outcome was “inactive”.
For `NC(=O)c1ccc(N)cc1`, the outcome was “inactive”.
For `CNC(=C[N+](=O)[O-])NCCSCc1csc(CN(C)C)n1`, the outcome was “inactive”.
In the case of `CC1=C(CC=O)C(C)(C)CCC1`, the outcome is reported as “inactive”.
In the case of `Cc1cccnc1`, the outcome is reported as “inactive”.
With `CC1(C)S[C@@H]2[C@H](NC(=O)[C@H](N)c3ccccc3)C(=O)N2[C@H]1C(=O)O` the outcome was “inactive”.
For `CC1=C(CC(=O)O)c2cc(F)ccc2/C1=C\c1ccc(S(C)=O)cc1` (stereo not given), the outcome was “inactive”.
With `NCc1ccccc1` the outcome was “inactive”.
For `C=CCOCC(CC)(CO)COCC=C`, the outcome was “inactive”.
In the case of `Cc1cc(C)c(S(=O)(=O)O)cc1N=Nc1cc(S(=O)(=O)O)c2ccccc2c1O`, the outcome is reported as “inactive”.
For `CC(=O)Nc1c(I)c(NC(C)=O)c(I)c(C(=O)O)c1I`, the outcome was “inactive”.
In the case of `CC/C=C\CCO`, the outcome is reported as “inactive”.
In the case of `CC(C)n1c(/C=C/[C@@H](O)C[C@@H](O)CC(=O)O)c(-c2ccc(F)cc2)c2ccccc21`, the outcome is reported as “inactive”.
For `CCOc1ccc2c(c1)C(C)CC(C)(C)N2` (stereo not given), the outcome was “inactive”.
With `Oc1cccc2ccccc12` the outcome was “inactive”.
With `CCCCCC[C@@H](O)C/C=C\CCCCCCCC(=O)O` the outcome was “inactive”.
With `O=C(CC(C(=O)OC1CCCCC1)S(=O)(=O)O)OC1CCCCC1` (stereo not given) the outcome was “inactive”.
With `Clc1ccc(Sc2cc(Cl)c(Cl)cc2Cl)cc1` the outcome was “inactive”.
For `OCCc1ccccn1`, the outcome was “inactive”.
In the case of `CCCCCCC1CCC(=O)O1` (stereo not given), the outcome is reported as “inactive”.
For `CC1=CCCC(C)(C)C12CCC(C)O2` (stereo not given), the outcome was “inactive”.
With `C=CCOC(=O)C(=C)C` the outcome was “inactive”.
For `O=S(=O)(O)c1cccc2ccccc12`, the outcome was “inactive”.
In the case of `CC[N+](CC)(CC(=O)Nc1c(C)cccc1C)Cc1ccccc1`, the outcome is reported as “inactive”.
In the case of `Cc1cc(O)cc(C)c1Cl`, the AC50 is reported as 100 µM (active).
For `CC(C)(Oc1ccc(Cl)cc1)C(=O)O`, the outcome was “inactive”.
For `CCCC(=O)OC/C=C(\C)CCC=C(C)C`, the outcome was “inactive”.
In the case of `c1cc[c]([Bi]([c]2ccccc2)[c]2ccccc2)cc1`, the outcome is reported as “inactive”.
For `O=C1NC(=O)C2CC=CCC12` (stereo not given), the outcome was “inactive”.
In the case of `CCOC(=O)c1ccccc1`, the outcome is reported as “inactive”.
For `CC(C)(C)NC(=O)[C@@H]1CN(Cc2cccnc2)CCN1C[C@@H](O)C[C@@H](Cc1ccccc1)C(=O)N[C@H]1c2ccccc2C[C@H]1O`, the outcome was “inactive”.
